The nature of the assay: MAC1 induction in normal CD34+ cells, SAR follow-up, cell-based, MAC1 flow cytometry, set 1 (AID 743198). The settings on record: human CD34+ cells, 4 days; at 10 µM (top of the series). On the technique in general: Flow cytometry measures light scatter and fluorescence of single cells or particles in a stream.

Calls of active or inactive are those of the source.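 How the source made its calls: active means at least 15% MAC1-positive differentiation at the top dose and half-maximal dose below 10 µM; inactive means the rest.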

In turn, `O=C(CCNC(=O)c1ccc(Cl)cc1)N[C@@H]1CCCc2ccccc21` gave an MAC1+ differentiation, normalised of 95.7%.

As for `O=C(CCCNC(=O)c1ccc(OC(F)(F)F)cc1)N[C@@H]1CCCc2ccccc21`, the molecule was classed as inactive.

With `O=C(CNC(=O)c1ccc(OC(F)(F)F)cc1)N[C@@H]1CCCc2ccccc21`, the call was inactive.

On to `O=C(CCNC(=O)c1ccc(Cl)c(Cl)c1)N[C@@H]1CCCc2ccccc21`, for which the MAC1+ differentiation, normalised came to 96.1%.

Take `O=C(CCNC(=O)c1ccc2c(c1)OC(F)(F)O2)N[C@@H]1CCCc2ccccc21`: the MAC1+ differentiation, normalised is 90%.

Consider `O=C(CCNC(=O)c1ccc(Cl)cc1)N[C@H]1CCCc2ccccc21`, for which the outcome was inactive.

Molecule `O=C(CCNC(=O)c1ccc(C(F)(F)F)cc1)N[C@@H]1CCCc2ccccc21` showed an MAC1+ differentiation, normalised of 96%.

Regarding `O=C(CCNC(=O)c1ccc(Cl)cc1)NC1CCCc2ccccc21` (stereo not given), the MAC1+ differentiation, normalised stood at 86.2%.

Take `O=C(CCNC(=O)c1ccc(OC(F)(F)F)cc1)N[C@@H]1CCCc2ccccc21`: the MAC1+ differentiation, normalised came out at 96.3%.

Consider `O=C(O)c1cccnc1Nc1ccc(Cl)cc1`, for which the MAC1+ differentiation, normalised amounted to 85%.

These data come from PubChem BioAssay AID743198 (NMMLSC, 2013).
